Among all 400,000 compounds or so, about 2,100 (0.53%) were called active. About 14% were inconclusive and are not listed. No rule for the calls is given here. The entries come from a sample that favours actives as a whole.
What follows are compounds tested against Ataxin-2 (Homo sapiens) (UniProt Q99700) (assay: qHTS for Inhibitors of ATXN expression.).
Chain of Ataxin-2 (Homo sapiens) (Q99700 whole entry): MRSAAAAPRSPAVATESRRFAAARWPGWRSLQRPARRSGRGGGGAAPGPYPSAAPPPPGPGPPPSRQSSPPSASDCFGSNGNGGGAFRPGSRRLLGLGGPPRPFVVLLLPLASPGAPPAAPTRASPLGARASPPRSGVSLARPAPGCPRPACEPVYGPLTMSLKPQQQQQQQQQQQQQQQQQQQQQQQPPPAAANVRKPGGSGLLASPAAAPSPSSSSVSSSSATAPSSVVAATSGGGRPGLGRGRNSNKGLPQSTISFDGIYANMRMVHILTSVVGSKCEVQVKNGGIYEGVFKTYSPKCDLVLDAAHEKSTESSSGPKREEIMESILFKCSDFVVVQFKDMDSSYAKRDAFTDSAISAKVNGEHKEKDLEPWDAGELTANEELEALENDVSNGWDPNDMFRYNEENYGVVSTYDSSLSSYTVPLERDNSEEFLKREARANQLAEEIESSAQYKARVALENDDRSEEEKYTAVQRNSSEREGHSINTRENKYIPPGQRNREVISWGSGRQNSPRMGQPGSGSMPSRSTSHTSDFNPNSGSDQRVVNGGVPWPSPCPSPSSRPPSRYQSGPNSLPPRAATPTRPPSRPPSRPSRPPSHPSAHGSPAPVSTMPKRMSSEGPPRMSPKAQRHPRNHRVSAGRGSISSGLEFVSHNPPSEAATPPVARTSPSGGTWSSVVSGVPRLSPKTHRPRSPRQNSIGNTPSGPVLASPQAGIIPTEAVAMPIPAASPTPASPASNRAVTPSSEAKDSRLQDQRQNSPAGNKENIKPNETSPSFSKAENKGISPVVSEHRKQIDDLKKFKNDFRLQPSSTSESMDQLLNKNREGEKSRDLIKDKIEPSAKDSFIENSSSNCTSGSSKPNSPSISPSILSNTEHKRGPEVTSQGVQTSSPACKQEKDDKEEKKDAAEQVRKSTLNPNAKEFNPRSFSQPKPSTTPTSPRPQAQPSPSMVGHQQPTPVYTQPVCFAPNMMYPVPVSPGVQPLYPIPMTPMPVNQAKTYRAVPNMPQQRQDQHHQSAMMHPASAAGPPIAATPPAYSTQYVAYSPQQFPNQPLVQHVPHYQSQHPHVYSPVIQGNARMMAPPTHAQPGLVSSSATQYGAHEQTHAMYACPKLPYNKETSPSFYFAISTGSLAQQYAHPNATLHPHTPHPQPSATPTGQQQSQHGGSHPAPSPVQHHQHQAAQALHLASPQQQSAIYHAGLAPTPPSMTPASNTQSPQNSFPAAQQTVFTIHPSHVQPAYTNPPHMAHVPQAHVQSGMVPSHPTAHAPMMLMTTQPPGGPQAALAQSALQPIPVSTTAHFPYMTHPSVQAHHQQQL
Format: functional
With `CCn1cnc2sc(C(=O)Oc3ccc(Br)cc3)c(C)c2c1=O` the Potency was “inactive”.
With `CC(=O)Nc1nc2n(n1)C(c1ccccc1)C=C(c1ccccc1)N2` (stereo not given) the Potency was “inactive”.
With `O=S(=O)(O)c1cccc(N=Nc2c(O)ccc3ccccc23)c1` the Potency was 39.8 µM (active).
With `COc1ccccc1C(=O)N(Cc1cc2cc3c(cc2nc1N(C)C)OCO3)CC1CCCO1` (stereo not given) the Potency was “inactive”.
`CC(C)Cn1c(N)c(C(=O)NCCN2CCOCC2)c2nc3ccccc3nc21` was tested, and the Potency was “inactive”.
`O=Cc1cn(CC(=O)N2CCc3ccccc32)c2ccccc12` was tested, and the Potency was “inactive”.
In the case of `CCN1C(=O)/C(=C\C=C2/C=CC=CN2CC)SC1=S`, the Potency is reported as 20 µM (active).
In the case of `O=C(COC(=O)Cc1c[nH]c2ccccc12)Nc1cc(S(=O)(=O)N2CCOCC2)ccc1Cl`, the Potency is reported as “inactive”.
For `Cc1cc(C)c2c(N)c(C(=O)C(C)(C)C)sc2n1`, the Potency was “inactive”.
With `CCOc1ncccc1C(=O)N(CC)CC(=O)NCc1ccc(Cl)cc1` the Potency was “inactive”.
`COc1ccc(-c2csc(NC(=O)CCNC(=O)c3ccco3)n2)cc1OC` was tested, and the Potency was “inactive”.
`Oc1ccccc1C1SC(c2ccccc2O)SC(c2ccccc2O)S1` (stereo not given) was tested, and the Potency was 20 µM (active).
With `CN1C(=O)/C(=C\c2ccc(N(C)C)cc2)OC1=S` the Potency was “inactive”.
In the case of `O=C(O)C(=O)/C(=C\c1ccc(Cl)cc1)c1ccc2ccccc2n1`, the Potency is reported as “inactive”.
In the case of `CCC(=O)Oc1ccc2c(c1)O/C(=C\c1ccco1)C2=O`, the Potency is reported as “inactive”.
`C/C(=N\Nc1nc(C)c(C)s1)c1ccc([N+](=O)[O-])cc1` was tested, and the Potency was 37.7 µM (active).
With `CCS(=O)(=O)N1Cc2ccccc2CC1C(=O)N(C)CC(=O)Nc1ccc(OC)cc1` (stereo not given) the Potency was “inactive”.
In the case of `CCN(CC)S(=O)(=O)c1ccc(N2CCCC2)c(NS(=O)(=O)c2cccs2)c1`, the Potency is reported as “inactive”.
With `Cc1c(C(=O)Nc2nc3ccccc3[nH]2)oc2ccccc12` the Potency was 39.8 µM (active).
In the case of `COc1ccc(C)c2sc(N(CCCN(C)C)C(=O)c3ccc(S(=O)(=O)N4CCc5ccccc5C4)cc3)nc12`, the Potency is reported as 22.4 µM (active).
`COC(=O)c1c(N=C(S)NNC(=O)c2ccc(Cl)s2)sc(C(=O)N(C)C)c1C` was tested, and the Potency was 39.8 µM (active).
`Cc1c(O)ccc2c(CC(=O)N[C@@H](Cc3ccccc3)C(=O)O)cc(=O)oc12` was tested, and the Potency was “inactive”.
`CCC/C=C/c1ccc(CN2C(C(C)C)C(=O)N(Cc3cn(CCC4OCCCO4)nn3)CCS2(=O)=O)cc1` (stereo not given) was tested, and the Potency was 22.4 µM (active).
For `CCn1nc(NC(=O)COC)c2cc3cc(C)ccc3nc21`, the Potency was “inactive”.
`Cc1ccc(-c2nnc(Nc3cccc(O)c3)c3ccccc23)cc1S(=O)(=O)NCC1CCCO1` (stereo not given) was tested, and the Potency was 39.8 µM (active).
`CN(C(=O)CSc1nc2ccc(NC(=O)c3ccco3)cc2s1)c1ccccc1` was tested, and the Potency was 39.8 µM (active).
With `COCCN(CCOC)C(=O)CSc1ccc(S(=O)(=O)N2CCN(C)CC2)cn1` the Potency was “inactive”.
`O=C(C1CCCCC1)N1CCC(O)(c2ccc(Cl)cc2)CC1` was tested, and the Potency was “inactive”.
`CC(C)(C)NC(=O)C(c1cccnc1)N(C(=O)c1csnn1)c1ccccc1` (stereo not given) was tested, and the Potency was “inactive”.
`NC(Cc1ccc(C(F)(F)F)cc1)c1csc(NC(=O)Nc2ccccc2)n1` (stereo not given) was tested, and the Potency was 35.5 µM (active).
With `COc1ccc(C(=O)OCC(=O)c2c[nH]c3ccccc23)c(OC)c1` the Potency was “inactive”.
In the case of `CN(C)c1ccc(/C=N/NC(=O)c2cccc(N3CCCC3=O)c2)cc1`, the Potency is reported as “inactive”.
`COc1ccc(C(=O)Nc2ccc(OCC(=O)N3CCOCC3)cc2)c(OC)c1OC` was tested, and the Potency was “inactive”.
`Cn1nnnc1SCC1=C(C(=O)O)N2C(=O)C(NC(=O)Cn3nc(C(F)F)cc3C3CC3)C2SC1` (stereo not given) was tested, and the Potency was “inactive”.
For `O=C(O)/C=C/c1nc(-c2ccccc2)n2ccccc12`, the Potency was “inactive”.
In the case of `COc1ccc(NC(=O)c2ccc(S(=O)(=O)N3CC(C)CC(C)C3)cc2)cc1S(N)(=O)=O` (stereo not given), the Potency is reported as “inactive”.
With `COC(=O)c1sc2nc3c(cc2c1N)CCCC3` the Potency was “inactive”.
For `COc1cc(/C=C2\SC(c3ccccc3)=NC2=O)cc(Cl)c1O`, the Potency was “inactive”.
`COc1ccc2sc(-c3ccc(N(C)C)cc3)c(C#CCO)c2c1` was tested, and the Potency was “inactive”.
For `Cc1ccc(-n2nc(C)c(NC(=O)CCl)c2C)cc1`, the Potency was 39.8 µM (active).
`COC(=O)c1ccc(C(=O)OC)c(NC(=O)Cc2cccs2)c1` was tested, and the Potency was “inactive”.
`Cc1nn(-c2ccccc2)c(C)c1C(=O)Oc1ccccc1` was tested, and the Potency was “inactive”.
For `NC1=NC(=O)C(Cc2ccc(Br)cc2)S1` (stereo not given), the Potency was “inactive”.
For `CCN(CC)c1ccc(/C=N\NC(=O)c2cccc3cc[nH]c23)cc1`, the Potency was “inactive”.
In the case of `CC(C)Cn1c(N)c(C(=O)COC(=O)c2cc3ccccc3cc2O)c(=O)n(C)c1=O`, the Potency is reported as “inactive”.
With `Cc1cc(/N=C/C=C2/N(C)c3ccccc3C2(C)C)n(CCC#N)n1` the Potency was 15.8 µM (active).
For `Cc1cc(C)nc(N(C#N)Cc2ccc(Cl)cc2)n1`, the Potency was “inactive”.
With `Cc1ccc(Cl)cc1N1CCN(C(=O)Cc2csc(Nc3nc(S)nc4ccccc34)n2)CC1` the Potency was “inactive”.
`CN(C)CCCNc1cc(C(C)(C)C)nc2c(-c3ccc(Cl)cc3)cnn12` was tested, and the Potency was 39.8 µM (active).
With `C=CC[C@H](CC(=O)N(CCO)Cc1ccccc1)C(=O)NC[C@@H](OC(=O)[C@@H](CC=C)Cc1ccc(F)cc1)c1ccccc1` the Potency was 28.2 µM (active).
`CCc1ccc(CNCc2c(C(=O)O)n(Cc3ccc(C)cc3)c3cc(C)ccc23)cc1` was tested, and the Potency was 31.6 µM (active).
In the case of `O=C(Nc1nc2n(n1)C(c1ccc(F)cc1)C=C(c1ccccc1)N2)c1ccc(Cl)cc1` (stereo not given), the Potency is reported as “inactive”.
`C=Cc1ncc(OC)c2c1[nH]c1ccccc12` was tested, and the Potency was 11.9 µM (active).
`Cc1ccc(/C=N/N2CCCCC2)o1` was tested, and the Potency was “inactive”.
With `CCC(C)NC(=O)c1cc2c(=O)n3cccc(C)c3nc2s1` (stereo not given) the Potency was “inactive”.
In the case of `CCC1CN(C(=O)NCc2ccc(F)cc2)c2ccccc2O1` (stereo not given), the Potency is reported as “inactive”.
`Cc1ccccc1/C=N/Nc1ccnc2cc(Cl)ccc12` was tested, and the Potency was 28.2 µM (active).
With `O=C(CCS(=O)(=O)c1ccccc1)Nc1nc2c(s1)COc1ccccc1-2` the Potency was 33.6 µM (active).
With `COc1ccccc1-c1ccc(SCc2cccc(F)c2)nn1` the Potency was “inactive”.
`COCc1cc(C)nc2sc(C(=O)Nc3ccc(OC(F)(F)F)cc3)c(N)c12` was tested, and the Potency was “inactive”.
With `Cc1ccc2nc(-c3ccncc3)c(NC3CCCCC3)n2c1` the Potency was “inactive”.
In the case of `CCN(CC)c1ccc2cc(C(N)=O)/c(=N\NC(=O)c3ccncc3)oc2c1`, the Potency is reported as “inactive”.
For `O=C(O)c1ccc(OS(=O)(=O)c2cccc(C(F)(F)F)c2)cc1`, the Potency was “inactive”.
For `O=C(CCc1ccccc1)NC(c1cccs1)c1cc(Cl)c2cccnc2c1O` (stereo not given), the Potency was “inactive”.
`N#Cc1sc2nc(-c3cccs3)cc(-c3ccc(Cl)cc3)c2c1N` was tested, and the Potency was “inactive”.
`Cc1ccc(C)c(-n2c3nc(=O)n(C)c(=O)c-3cc3ccccc32)c1` was tested, and the Potency was “inactive”.
With `Cc1ccc(S(=O)(=O)c2cc3ccc(O)cc3oc2=O)cc1C` the Potency was “inactive”.
In the case of `CCc1nc2ccc(C(=O)Nc3ccc(Cl)c(Cl)c3)cn2c1N(C)Cc1ccc(OC)cc1`, the Potency is reported as 20 µM (active).
For `Cc1cccc(COC[C@H](Cc2ccccc2)N2CCN(C(=O)c3cccc(Cl)c3)CCC2=O)c1`, the Potency was 25.1 µM (active).
For `Nc1ccc(/N=N\c2ccccc2)c(N)n1`, the Potency was “inactive”.
For `CCc1cc(=O)oc2cc(O[C@@H]3O[C@H](CO)[C@@H](O)[C@H](O)[C@H]3O)c(Cl)cc12`, the Potency was “inactive”.
In the case of `O=C(O)c1ccc(Cn2cc(/C=C\[N+](=O)[O-])c3ccccc32)o1`, the Potency is reported as “inactive”.
With `N#C/C(=C(/O)COC(=O)COc1ccc(Cl)cc1)c1nc2ccccc2[nH]1` the Potency was 39.8 µM (active).
`Oc1c(N=NC(S)=Nc2ccccc2F)c2ccccc2n1Cc1ccc(Cl)cc1` was tested, and the Potency was “inactive”.
With `Cc1nc2ccc(Cl)cn2c1[N+](=O)[O-]` the Potency was “inactive”.
With `COc1ccc(C)cc1NC(=O)CN(C)S(=O)(=O)c1ccc2c(c1)CC(C)N2C(C)=O` (stereo not given) the Potency was “inactive”.
`Cc1ccc(C(C)NC(=O)C23CC4CC(CC(C4)C2)C3)cc1` (stereo not given) was tested, and the Potency was “inactive”.
With `Cc1ccc(S(=O)(=O)Nc2ccccc2/C=N/c2nc3ccccc3n2C)cc1` the Potency was “inactive”.
`Cc1ccc(-n2c(=O)c(C#N)cc3c(=O)n4ccccc4nc32)cc1C` was tested, and the Potency was “inactive”.
`O=C(NC(=S)NCc1ccco1)c1ccc(Br)cc1` was tested, and the Potency was “inactive”.
For `CCOc1ccc(NC(=O)CN2CCN(CC(=O)Nc3ccccc3OC)CC2)cc1`, the Potency was “inactive”.
`Cn1c2ccccc2c2cc(C(=O)NNC(=O)CCl)sc21` was tested, and the Potency was 15 µM (active).
For `COc1ccc2c(c1)c(=Cc1ccc(N(C)C)cc1)c1cc(-c3ccccc3)[n+](C)n12`, the Potency was 17.8 µM (active).
`NS(=O)(=O)c1ccc(N2N=C(c3ccc(Br)cc3)CC2c2ccc(F)cc2)cc1` (stereo not given) was tested, and the Potency was “inactive”.
With `O=C(NCCOc1ccccc1)c1ccccc1Cl` the Potency was “inactive”.
For `COc1cccc(/C=N/NC(=O)c2cnn(-c3ccccc3)c2N)c1`, the Potency was “inactive”.
For `Cc1ccc2nc(-c3ccco3)c(CC3CCCCC3)n2c1`, the Potency was 22.4 µM (active).
With `COc1cccc(C2Oc3ccccc3C3CC(c4cccs4)=NN32)c1` (stereo not given) the Potency was “inactive”.
In the case of `O=[N+]([O-])c1cccc(S(=O)(=O)NCC2CC3CCC2C3)c1` (stereo not given), the Potency is reported as “inactive”.
In the case of `Cc1cnc(C(=O)OCC(=O)Nc2cccc3ccccc23)cn1`, the Potency is reported as “inactive”.
In the case of `Cc1c(C(=O)Cc2ccccc2)n(C)c2ccccc12`, the Potency is reported as “inactive”.
For `Cc1ccc(-c2nc3n(n2)C(c2ccccc2C)C=C(c2ccc(Cl)cc2)N3)cc1` (stereo not given), the Potency was “inactive”.
`FC(F)(F)c1nnc(-c2ccccc2)nc1Sc1ccc(Cl)cc1` was tested, and the Potency was 35.5 µM (active).
For `CCCCCCN1C=C/C(=C\C=C(C#N)C#N)c2ccccc21`, the Potency was 20 µM (active).
In the case of `COc1ccc(-c2c(C)c3ccc(O)cc3oc2=O)cc1OC`, the Potency is reported as “inactive”.
For `O=C1/C(=C\c2cccc(O)c2O)SC(=S)N1Cc1ccccc1`, the Potency was 31.6 µM (active).
`O=C(COC(=O)c1cccc([N+](=O)[O-])c1)NNC(=O)c1cccs1` was tested, and the Potency was “inactive”.
With `O=C(OCC(=O)N1CCC(Cc2ccccc2)CC1)c1ccccc1F` the Potency was “inactive”.
For `CCn1c2ccccc2c2nc3cc(C(=O)O)ccc3nc21`, the Potency was “inactive”.
In the case of `CCOC(=O)c1c(N)n(C2CC(C)(C)NC(C)(C)C2)c2nc3ccccc3nc12`, the Potency is reported as “inactive”.
In the case of `COC(=O)C(N)Cc1ccc(OC)c([N+](=O)[O-])c1` (stereo not given), the Potency is reported as “inactive”.
`COc1ccccc1C(CNC(=O)C1COc2ccccc2O1)N1CCCC1` (stereo not given) was tested, and the Potency was “inactive”.
In the case of `COC(=O)N1C(=O)[C@@](c2ccccc2)(C2CCCC2)N1C(=O)OC`, the Potency is reported as 17.8 µM (active).
In the case of `CN(C)c1ccc(NC2=C(Cl)C(=O)c3ccccc3C2=O)cc1`, the Potency is reported as 25.1 µM (active).
For `COc1ccc(N2CCN(CC(=O)NC(=O)NC(C)(C)C)CC2)cc1`, the Potency was “inactive”.
With `COc1ccccc1-c1sc2ccccc2c1C#Cc1ccc(N(C)C)cc1` the Potency was “inactive”.
In the case of `CCN(CC)C(=O)c1cccc(NC(=O)c2cc(C3CC3)nc3c2cnn3C(C)C)c1`, the Potency is reported as “inactive”.
For `COC(=O)C1CCN(C(=O)COC(=O)c2oc3ccc(OC)cc3c2C)CC1`, the Potency was “inactive”.
`O=C(Nc1ccccc1)Nc1ccccc1C(=O)NCCCN1CCOCC1` was tested, and the Potency was “inactive”.
In the case of `C/C(=N\c1ccc(C)cc1C)c1sc2ccccc2c1O`, the Potency is reported as “inactive”.

Reference: ChEMBL document CHEMBL1201862, “PubChem BioAssay data set” (2004)
